Hit rate of the full screen: of about 350,000 compounds, about 2,300 (0.66%) were called active.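 Rule for the calls: active = mean inhibition of at least 50% after viability correction, with every replicate also passing that limit; inconclusive = mean reaches 50% but only one of two replicates passes; inactive = the rest.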 The entries come from a sample that favours actives as a whole.

From PubChem BioAssay AID651661 (Broad Institute, 2012) come the findings set out here.

The test in a line: blockers of EWS/Fli transcriptional output – A673 cells, NR0B1 luciferase, luminescence, MLPCN library, primary screen (AID 651661).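 Note: firefly luciferase signal divided by Alamar Blue viability fluorescence both relative to DMSO.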 The conditions noted are these: A673 NR0B1-luciferase reporter, viability-normalised; at 12.6 µM; active compounds read high. On the technique in general: Reporter assays use an easily measured gene product as a stand-in for the process of interest.
A word on the inhibition: it is the drop in the measured response relative to a control, in per cent. With `O=C(c1ccc(F)cc1)N1CC(=O)N2[C@H](C1)[C@@H](c1ccc(C#CC3CC3)cc1)[C@@H]2CO`, the inhibition was -6.65% (inactive).
For `C[C@@H]1CN([C@@H](C)CO)S(=O)(=O)c2ccc(C#Cc3ccccc3)cc2O[C@@H]1CN(C)C(=O)Nc1ccccc1`, the inhibition is 11% (inactive).
To `COc1ccc2c3c(n(C)c2c1)[C@H](CO)N(Cc1ccc(F)cc1)CC31CN(CC2CCOCC2)C1` belongs -3.68% (inactive).
Turning to `COC(=O)c1cc(C(=O)N(Cc2ccccc2)c2ccccn2)cc([N+](=O)[O-])c1`, the inhibition was 7.71% (inactive).
The figure for `O=C(Nc1ccccc1F)N[C@H]1CC[C@@H](CCNS(=O)(=O)c2ccc(F)cc2)O[C@@H]1CO` is 4.92% (inactive); for `CC(C)(C)[S@](=O)N1Cc2cc(C(=O)N3CCCCC3)nc(-c3cccc(Br)c3)c2[C@@H]1CCO` it is 0.582% (inactive); for `O=C(C1CCC1)N1CC[C@@H]2[C@H]1c1cc(C#Cc3ccc(F)cc3)ccc1N[C@@H]2CO` it is 11% (inactive).
As for `CN(C)CC#Cc1ccc([C@@H]2[C@H](CO)N3CCCCN(C(=O)Nc4ccc(F)cc4)C[C@@H]23)cc1`, the inhibition was -2.85% (inactive).
As to `CCOc1ccc(OCc2cccc(C(=O)N(CC)CC)c2)cc1`, the inhibition is 67.8% (active).
To `C[C@@H](NC(=O)C[C@H]1CC[C@H]2[C@H](COc3ccc(NS(=O)(=O)c4ccc(Cl)cc4)cc3C(=O)N2C)O1)c1ccccc1` belongs 13.8% (inactive).
To `COc1ccccc1-n1ccnc1SCC(=O)NC(C)(C)C` belongs 0.699% (inactive).
The figure for `CCCNC(=O)c1c(Cl)cnn1-c1ccc(C)cc1` is -130% (inactive).
As for `C[C@@H]1CCCCO[C@H](CN(C)CC2CCCCC2)[C@H](C)CN([C@H](C)CO)C(=O)c2cc(NS(=O)(=O)c3ccc(F)cc3)ccc2O1`, the inhibition is 24.8% (inactive).
To `CO[C@H]1CN(C)C(=O)c2cc(NC(=O)c3cnccn3)ccc2OC[C@@H](C)N(CC2CC2)C[C@@H]1C` belongs -6.87% (inactive); to `C=CCn1c(C)cc(C2=NNC(=NCC)SC2)c1C`, 91.7% (active); to `CC(C)C#Cc1ccc([C@H]2[C@@H](C#N)N(C(=O)CN(C)C)[C@H]2CO)cc1`, 2.38% (inactive).
The figure for `CC(C)CC#Cc1ccc2c(c1)O[C@H](CN(C)Cc1ccccc1F)[C@@H](C)CN([C@@H](C)CO)S2(=O)=O` is -16.5% (inactive); for `COc1ccc(CNS(=O)(=O)c2ccc(-c3cnc(C4CC4)o3)cc2)cc1` it is 4.87% (inactive); for `O=C1/C(=C\c2ccc([N+](=O)[O-])cc2)CS(=O)(=O)C/C1=C/c1ccc([N+](=O)[O-])cc1` it is 74.9% (active).
For the compound `C[C@@H]1CN([C@H](C)CO)C(=O)Cc2cc(NC(=O)Nc3ccccc3)ccc2O[C@H]1CN(C)Cc1ccc(Cl)c(Cl)c1`, the inhibition is 9.7% (inactive).
As for `Cc1ccc(S(=O)(=O)Nc2ccc3c(c2)C(=O)N([C@@H](C)CO)C[C@@H](C)[C@@H](CN(C)Cc2ccc(C(=O)Nc4ccccc4N)cc2)O3)cc1`, the inhibition is 51.7% (active).
As for `COc1ccc(CN(C)C[C@@H]2OCCCC[C@H](C)Oc3ccc(NC(=O)c4ccccc4)cc3C(=O)N([C@H](C)CO)C[C@H]2C)cc1`, the inhibition was 4.63% (inactive).
As to `Cc1ccc(S(=O)(=O)Nc2ccc3c(c2)C(=O)N([C@H](C)CO)C[C@H](C)[C@H](CN(C)Cc2ccc(C(=O)Nc4ccccc4N)cc2)OCCCC[C@@H](C)O3)cc1`, the inhibition is 8.6% (inactive).
To `COc1ccc(Nc2ncnc3ccc(Br)cc23)c(OC)c1` belongs 72.3% (active).
With `CCS(=O)(=O)N1[C@H](CO)[C@@H](c2ccccc2)C12CN(C(=O)c1ccccc1F)C2`, the inhibition is 8.71% (inactive).
In the case of `Cc1ccc(C)c(S(=O)(=O)N2CCN(c3ncnc4sccc34)CC2)c1`, the inhibition is 51.5% (active).
To `CCNC(=O)Nc1ccc2c(c1)C(=O)N(C)[C@@H]1CC[C@@H](CC(=O)NC3CCCCC3)O[C@H]1CO2` belongs 6.61% (inactive); to `CC=Cc1ccc2n(c1=O)C[C@@H]1[C@@H](CO)[C@H](C(=O)N(C)C)N(CC3CCOCC3)[C@H]21` (mixture of isomers), -1.84% (inactive).
`Cc1ccc2nc(-c3ccc(Br)cc3)cn2c1`: the inhibition is 71.9% (active).
The figure for `CN(C)CCN1CCN(c2cc(-c3cccc(Cl)c3)nc3ccnn23)CC1` is 1.41% (inactive).
To `CCN(CC)CCCNC(=O)c1cc2c(=O)[nH]c3ccc(C)cc3c2s1` belongs 7.57% (inactive); to `C[C@H](CO)N1C[C@H](C)[C@H](CN(C)C(=O)Nc2ccc3c(c2)OCO3)Oc2cc(C#Cc3ccncc3)ccc2S1(=O)=O`, 22.2% (inactive).
`COc1ccccc1CNC(=O)C[C@H]1C[C@H]2c3cc(NS(=O)(=O)c4ccc(F)cc4)ccc3O[C@H]2[C@@H](CO)O1`: the inhibition is -1.41% (inactive).
As to `COc1ccc(/C=C/c2noc(-c3ccccc3OC(C)=O)n2)cc1`, the inhibition is 6.55% (inactive).
In the case of `O=C(C[C@@H]1CC[C@H](NC(=O)C2CC2)[C@H](CO)O1)NCc1ccccc1Cl`, the inhibition is -4.63% (inactive).
Take `CCC(=O)N(C)C[C@H]1Oc2cc(C#CCOC)ccc2S(=O)(=O)N([C@H](C)CO)C[C@H]1C`: the inhibition was -9.57% (inactive).
With `COc1ccccc1-c1cc(NC(C)=O)c2ncc(-c3ccc(F)cc3)n2c1`, the inhibition is 13.6% (inactive).
With `COc1ccc(CNC(=O)C[C@@H]2C=C[C@@H](NC(=O)c3ccc4c(c3)OCO4)[C@@H](CO)O2)cc1`, the inhibition was -0.519% (inactive).
To `C[C@H]1CCCCO[C@H](CN(C)C(=O)CCC(F)(F)F)[C@@H](C)CN([C@@H](C)CO)C(=O)c2cc(NC(=O)Cc3ccccc3)ccc2O1` belongs 6.65% (inactive); to `COc1cc(SC)ccc1C(=O)NNC(=O)C1COc2ccccc2O1` (configuration not stated), -2.85% (inactive); to `CO[C@@H]1CN(C)C(=O)c2cc(NC(=O)C3CC3)ccc2OC[C@@H](C)N(C(=O)c2ccncc2)C[C@H]1C`, 2.15% (inactive).
Regarding `O=C(OC12CC3CC(CC(C3)C1)C2)c1ccc(NCc2cc(O)ccc2O)cc1`, the inhibition was 30.8% (inactive).
Consider `C[C@H]1CCCCO[C@H](CN(C)CC2CCCCC2)[C@@H](C)CN([C@@H](C)CO)C(=O)c2cc(NS(=O)(=O)c3ccc(Cl)cc3)ccc2O1`, for which the inhibition was 61.5% (active).
As for `COc1ccc(CNS(=O)(=O)c2cc(-c3cc(C)no3)ccc2C(C)C)cc1`, the inhibition is 55.5% (active).
`N#C[C@@H]1[C@H](c2ccc(C#Cc3cccc(F)c3)cc2)[C@@H](CO)N1C(=O)C1CCCC1`: the inhibition is 59.3% (active).
As for `CO[C@H]1CN(C)C(=O)c2ccc(NS(C)(=O)=O)cc2OC[C@@H](C)N(Cc2ccccc2)C[C@H]1C`, the inhibition was -2.52% (inactive).
Consider `COc1ccc(/C=C/C(=O)OCC(=O)NC2CCCCCC2)cc1OC`, for which the inhibition is -1.04% (inactive).
